Screening results (PubChem)
Sampled rows, rich in hits. Any-hit rate of the full collection: about 18%.
Six1-Eya2 blk: inhibitors of human Six1/Eya2 interaction; Q15475+O00167; AlphaScreen GST-Six1/His-Eya2 binding, biochemical; hits give low values; activity change, % (test concentration not listed); actives 0.56% (n = 360,000); in the data active = activity change below about -65%; inconclusive = mostly about -30% to -63%
Target sequence (O00167 whole entry, looked up): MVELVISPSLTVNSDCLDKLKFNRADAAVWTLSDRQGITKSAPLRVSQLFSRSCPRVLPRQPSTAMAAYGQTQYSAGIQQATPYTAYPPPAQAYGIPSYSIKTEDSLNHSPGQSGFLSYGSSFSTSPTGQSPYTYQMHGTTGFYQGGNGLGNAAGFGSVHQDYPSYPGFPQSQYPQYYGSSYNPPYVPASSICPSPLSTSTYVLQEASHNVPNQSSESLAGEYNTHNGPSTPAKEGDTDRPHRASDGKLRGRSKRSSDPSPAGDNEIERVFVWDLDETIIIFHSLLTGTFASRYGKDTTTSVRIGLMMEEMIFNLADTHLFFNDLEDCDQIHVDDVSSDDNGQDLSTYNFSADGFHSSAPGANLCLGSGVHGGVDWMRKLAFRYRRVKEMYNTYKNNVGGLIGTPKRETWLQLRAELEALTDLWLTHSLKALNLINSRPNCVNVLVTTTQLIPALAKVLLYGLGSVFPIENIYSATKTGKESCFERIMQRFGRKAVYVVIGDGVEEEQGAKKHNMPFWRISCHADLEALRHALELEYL
Target sequence (Q15475 whole entry, looked up): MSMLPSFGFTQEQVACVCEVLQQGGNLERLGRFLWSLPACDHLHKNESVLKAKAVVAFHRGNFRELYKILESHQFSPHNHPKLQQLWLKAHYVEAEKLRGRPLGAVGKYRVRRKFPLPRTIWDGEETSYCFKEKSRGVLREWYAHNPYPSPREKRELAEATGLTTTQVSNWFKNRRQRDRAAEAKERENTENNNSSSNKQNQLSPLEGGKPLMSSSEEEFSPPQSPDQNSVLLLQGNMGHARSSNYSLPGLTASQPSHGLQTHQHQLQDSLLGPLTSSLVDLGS
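Homogeneous AlphaScreen proximity assay pairing GST-Six1 with His-tagged Eya2 (added as 5X mix: 250 nM and 500 nM) in 50 mM Tris pH 8.0, 300 mM NaCl, 1 mM TCEP. Glutathione donor and nickel acceptor beads; 1 h, 37 °C, dark.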
CtBP-E1A inh: CtBP/E1A binding inhibition; AlphaScreen GST-E1A/His-CtBP binding, 1536-well; hits give low values; activity change, % (no concentration beside the values); actives 0.49% (n = 340,000); in the data active = activity change below about -65%; inconclusive = mostly about -30% to -63%
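Steps: dispense buffer (Tris pH 8.0, NaCl 300 mM, TCEP 1 mM, BSA, Tween 20); add 5X protein mix (GST-E1A, His-CtBP, 125 nM each); pin 23 nL compound; 2 h at 37 °C, dark; add 5X beads (50 ug/mL); 1 h; read.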
IL-1B inflam inh: blocks inflammasome-driven IL-1 beta release; activity change, % at 57.5 µM; AID 743279; actives 4.7% (n = 360,000); THP-1 LPS/ATP IL-1B secretion, AlphaLISA, 16 h; hits give low values; in the data active = activity change below about -50%; inconclusive = mostly about -30% to -49%
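THP-1 cells pretreated 1 hr with compounds (up to 57.5 uM final), then stimulated with LPS (250 ng/mL final) plus ATP (1.25 mM final); secreted IL-1B measured by AlphaLISA after 16 hr, decreased signal indicating inhibition.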
TDP1 cell noCPT: qHTS for Inhibitors of human tyrosyl-DNA phosphodiesterase 1 (TDP1): qHTS in cells in absence of CPT. AID 686978, 2013. actives 15% (n = 420,000). DT40 Tdp1-/- hTDP1 cells, no CPT, ATP luminescence, 48 h. Potency, µM (titrated, usually from 46.2 µM), hits mostly inhibitors; also: nearly all actives have a fitted effect of over 55% in size
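A cellular qHTS used chicken DT40 cells lacking endogenous Tdp1 but carrying stably transfected human TDP1. Compounds were applied without camptothecin, and cell growth kinetics were judged by ATP-dependent luminescence after ≥48 hr.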
TDP1 cell CPT: DT40-hTDP1 cell growth loss with CPT | chicken DT40 Tdp1-/-;hTDP1 cells + 20 nM CPT, ATP luminescence, 48 h | actives 12% (n = 420,000) | Potency, µM (series often up to 46.2 µM), usual class: inhibitors; also: nearly all actives have a fitted effect of over 55% in size
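Chicken DT40 Tdp1-/- cells stably complemented with human TDP1 were seeded at 400 cells/well in medium containing 20 nM camptothecin, exposed to pin-transferred compounds, and grown at 37 °C for at least 48 hr. Viability was read as ATP luminescence.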
TDP1 block: blocks human tyrosyl-DNA phosphodiesterase 1. Q9NUW8. recombinant TDP1, AlphaScreen DNA substrate cleavage. Potency, µM (series often up to 130 µM), usual class: inhibitors. actives 0.28% (n = 350,000); also: nearly all actives have a fitted effect of over 40% in size
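Recombinant E. coli-expressed Tdp1 (1 nM) preincubated with compound 15 min at RT, then 5'-biotin/3'-phosphotyrosine-FITC DNA substrate (15 nM) added for 5 min. AlphaScreen beads (10 ug/ml) added, 10 min RT; tyrosine-FITC cleavage read as signal loss.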
A number is an active result; - = inactive; ? = inconclusive; . = no result given; [ ] = dose if it differs, or a comment. Unless noted, calls follow the shape of the dose curve; as a rule, active = well fitted curve in the direction sought with a large enough effect; inconclusive = small, poorly fitted or top-dose-only effect, or another doubt; inactive = no such curve, though single readings can be large; an effect the other way counts as inactive or inconclusive.

SMILES	Six1-Eya2 blk	CtBP-E1A inh	IL-1B inflam inh	TDP1 cell noCPT	TDP1 cell CPT	TDP1 block
O=C(COc1ccc(Br)cc1Cl)NCCCN1CCOCC1	-	-	-	-	-	-
Cc1nc(C)c(-c2nnc(-c3ccccc3Cl)o2)cc1C(=O)NN	-	-	-	-	-	.
COCCCN1C(=O)C(CC(=O)NCc2cccc3ccccc23)CC(C(=O)N2CCCCCC2)=C1C (stereo not drawn)	.	.	.	-	-	.
O=C(CSc1cn(CCNC(=O)c2c(F)cccc2F)c2ccccc12)Nc1ccc(F)cc1	.	.	.	16µM	?	-
Cc1ccc(N(CCCCN2C(=O)c3ccccc3C2=O)C(=O)c2cccc([N+](=O)[O-])c2)cc1	-	-	-	16µM	?	-
CCCC(=O)Nc1ccccc1NC(=O)c1cc(OC)c(OC)c(OC)c1	-	-	-	-	-	-
O=C(NCCc1ccc(Cl)cc1)c1nnc(Cc2ccc(Cl)cc2)o1	-	-	-	-	-	-
O=S(=O)(c1ccc2c(c1)OCCO2)N1CCC(c2nc3ccccc3[nH]2)CC1	-	-	-	?	?	-
CCCCCC1CCNCC1	.	.	.	8.9µM	6.3µM	.
CCCCNc1cc(C)nc(N2CCOCC2)n1	-	-	-	-	-	-
CCc1ccc(NC(=O)Nc2cccs2)cc1	-	-	-	15µM	21µM	-
COc1ccc(N2CCN(C(=S)Nc3ccc(F)cc3)CC2)cc1	-	-	-	-	-	.
COc1ccc(C)cc1NC(=O)CN(C)S(=O)(=O)c1cnc[nH]1	-	-	-	-	-	-
COC(=O)C(CCSC)NC(=O)c1c(C)oc2ncn(CC(C)C)c(=O)c12 (stereo not drawn)	.	.	.	13µM	-	-
CNCCCCCCCCSc1nc(C(C)C)ccc1C(=O)c1cccs1	.	.	.	4.2µM	4.2µM	-
COc1ccc(Nc2nc(-c3cccc(OC)c3O)nc3ccccc23)cc1	?	?	-	16µM	?	.
COc1ccc(-c2nc(NC(=O)CCNC(=O)c3ccco3)sc2C)cc1	-	-	-	18µM	23µM	-
O=[N+]([O-])c1ccccc1S(=O)(=O)N1CCN(c2nc(-c3cccs3)nc3ccccc23)CC1	.	.	.	?	?	-
O=C(Nc1ccc2c(c1)CN(C(=O)Nc1ccc(F)cc1)CC2)c1ccccn1	-	-	-	4.1µM	5.8µM	.
COc1ccc(Nc2cc(NCCCO)c([N+](=O)[O-])c3nonc23)cc1	-	?	-	-	-	.
Cc1cc(C(=O)NCCc2ccc(Cl)cc2)c2ccccc2n1	-	-	-	?	-	-[0.0935 µM]
Cc1cccc(OCCNc2ccc([N+](=O)[O-])cn2)c1	-	-	-	?	-	-
O=C(c1cc(-c2ccccn2)nc2ccc(Br)cc12)N1CCN(S(=O)(=O)c2ccccc2)CC1	-	-	-	?	?	-
CCOc1ccc(CCN2C(=S)N([C@@H](CC(C)C)CN3CCCC3CN3C(=S)NC[C@@H]3Cc3ccc(O)cc3)C[C@@H]2Cc2ccc(O)cc2)cc1 (stereo partly drawn)	-	-	-71.1	6.51µM	6.51µM	.
Cc1nn(Cc2ccc(Cl)c(Cl)c2)c(C)c1NC(=O)c1noc2c1CCCCC2	-	-	-	13µM	12µM	-
SMILES	Six1-Eya2 blk	CtBP-E1A inh	IL-1B inflam inh	TDP1 cell noCPT	TDP1 cell CPT	TDP1 block
COc1ccc(OC)c(/C=N/Nc2cc(C)nc(N3CCOCC3)n2)c1	-	-	-	16.4µM	?	.
Cc1ccccc1-c1noc(-c2ccc(N3CCN(C)CC3)c([N+](=O)[O-])c2)n1	.	.	.	13µM	16.4µM	-
COc1cc2c(cc1NC(=O)COc1ccc(Br)c(C)c1)oc1ccccc12	.	.	.	-	-	.
CC1(C)Cc2c(cnn2-c2ccccc2)C(=O)/C1=N\NC(=O)c1ccccc1O	-	-	-	-	-	-
Cc1ccc(Cl)cc1N1CCN(C(=O)CCS(=O)(=O)c2ccc3c(c2)oc(=O)n3C)CC1	.	.	.	16µM	?	-
CCC(C)(C)n1nnnc1C(c1ccc2ncccc2c1)N1CCCC(C)C1 (stereo not drawn)	-	-	-	11µM	-	-
CCCCCCCN(CCCCCCC)c1ccc(/C=C/c2ccnc3ccccc23)cc1	.	.	.	-	-	.
O=C(C=C1SCCS1)/C=C/c1ccco1	-	-	-92	?	?	.
O=C(Nc1ccc(N2CCCC2)c(Cl)c1)c1cccnc1	-	-	-	?	?	-
COC(=O)c1cc(Cl)cc2c(CCO)c[nH]c12	-	-	-	?	-	-
Cc1cc(C(=O)COC(=O)c2ccc(NC(=O)CC#N)cc2)c(C)n1C1CC1	-	-	-	21µM	21µM	-
O=C(COC(=O)C1CCN(S(=O)(=O)c2ccc3c(c2)OCCO3)CC1)NC1CCCCC1	-	-	-	-	-	.
COc1ccc(-c2cn3c(n2)sc2cc(C(=O)Nc4cc(Cl)ccc4C)ccc23)cc1	.	.	.	2.9µM	6.5µM	-
Cc1cc(C)cc(NS(=O)(=O)c2ccc3[nH]cc(C(=O)N4CCCC4)c(=O)c3c2)c1	.	.	.	-	-	-
CCN(c1ccccc1)S(=O)(=O)c1ccc(Cl)c(C(=O)N(CC2CCCO2)C2CCS(=O)(=O)C2)c1 (stereo not drawn)	-	-	-	20.6µM	?	-
Cc1ccccc1NS(=O)(=O)c1ccc2[nH]cc(C(=O)N(C)Cc3ccco3)c(=O)c2c1	-	-	-	-	-	.
COc1cc2cc(CN(CCCN3CCOCC3)C(=O)Nc3ccccc3F)c(=O)[nH]c2cc1OC	-	-	-	-	-	-
Cc1ccc(NC(=O)c2cc(-c3ccccc3)n[nH]2)cc1	-	-	-74.7	-	-	.
CCOC(=O)C1CCN(C(=O)Cn2c(-c3cccs3)cc3cc(Cl)ccc32)CC1	.	.	.	20.6µM	14.6µM	-
CCCCNC(=O)CN1C(=O)CSc2ccc(S(=O)(=O)N3CCC(C)CC3)cc21	.	.	.	-	?	-
Nc1nonc1-c1nc2ccccc2n1Cc1ccccc1	-	-	?	29µM	?	-
CCN(CC)CCNC(=O)C(=O)Nc1ccc2c(c1)N(S(=O)(=O)c1cccs1)CCC2	-	-	-	16µM	15µM	.
CN(c1ccc(OCC(=O)OCC(=O)Nc2ccc(F)cc2)cc1)S(=O)(=O)c1ccc(Cl)cc1	-	-	-	-	-	-
O=C(O)CN1CCCC1=Nc1ccccc1	-	-	-	-	-	-
